# From PubChem
# A selection: hits, their analogues and other compounds. The true share with any hit is near 2.2%.
# TDP43 rescue – TDP-43 toxicity inhibition in yeast | TDP-43 expressing yeast growth rescue, BacTiter-Glo, 24 h | Potency, µM (titrated, usually from 46.1 µM), without a hit: at the top dose growth rescue (activation), usual class: activators | 1.8% of 410,000 active | AID 652104; further: % of control where 0% means no effect; nearly all actives have a fitted effect of over 50% in size
#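 Growth rescue of TDP-43-toxic yeast measured as ATP luminescence (BacTiter-Glo). Cells grown to mid-log in raffinose, induced in galactose at OD600=0.02, exposed to compound 24 hr at 30 deg C.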
# aSyn rescue – alpha-synuclein toxicity inhibition in yeast; Yeast expressing alpha-synuclein, growth rescue, BacTiter-Glo, 24 h; Potency, µM (series often up to 46.1 µM), inactives show at the top dose growth rescue (activation), most hits filed as activators; 0.14% of 370,000 active; AID 652106; further: % of control where 0% means no effect; nearly all actives have a fitted effect of over 65% in size
#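 Screening used galactose-induced yeast with toxic alpha-synuclein levels, exposed to compound for 24 hr at 30 deg C. Cell growth, read with BacTiter-Glo luminescence, gave the measured signal.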
# Abeta rescue – restores growth of yeast expressing A-beta42 peptide; yeast expressing A-beta42, growth rescue, OD600, 48 h; response scale: 0% DMSO, 100% iron-clioquinol control; Potency, µM (top dose mostly 46.1 µM), usual class: activators; 0.063% of 410,000 active; further: nearly all actives have a fitted effect of over 55% in size
#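 Yeast A-beta toxicity model in growth medium with pinned compounds, 48 h at 30 C; growth read as absorbance at 600 nm. Normalized to FeCl3/clioquinol equimolar mix (positive) and DMSO (negative).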
# FUS yeast rescue – FUS proteinopathy suppression in yeast. S. cerevisiae FUS-expressing, growth rescue, OD600, 24 h. Potency, µM (top dose mostly 76.6 µM), hits mostly activators. 0.24% of 390,000 active. AID 1347120;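 further: plate controls were DMSO vehicle for no effect and reference control for full effect; nearly all actives have a fitted effect of over 55% in size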
#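 Yeast expressing FUS under galactose induction, OD 0.005 in 2% galactose medium; compounds in a dilution series, 24 h at 30C. Growth rescue by absorbance at 600 nm; CP55940 positive control, DMSO negative.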
# Mito fusion act – inhibitors of mitochondrial division or activators of mitochondrial fusion. AID 485298. Potency, µM (titrated, usually from 46.1 µM), for inactives: top-dose growth rescue (activation), hits mostly activators. 0.23% of 320,000 active. S. cerevisiae fusion-defective mutant growth rescue, CellTiterGlo 48 h; further: % of control where 0% means no effect; nearly all actives have a fitted effect of over 45% in size
#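 Read-out: ATP-based luminescence (CellTiterGlo, 10 min ambient) reporting growth of fusion-defective ts yeast after 48 hours at 37C on glycerol/ethanol YPEG medium in the presence of compound.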
# * hit, by the source's call; i = inactive; u = inconclusive; x = no result shown. The call rests on the fitted dose curve; in most records, active means well fitted curve in the direction sought with a large enough effect; inconclusive means small, poorly fitted or top-dose-only effect, or another doubt; inactive means no such curve, though single readings can be large; an effect the other way counts as inactive or inconclusive. Potency means the concentration at half of the fitted maximal effect.
SMILES,TDP43 rescue,aSyn rescue,Abeta rescue,FUS yeast rescue,Mito fusion act
O=S(=O)(NCc1ccccc1Cl)c1ccc(-c2cnc(C3CC3)o2)cc1,22µM*,x,i,i,x
O=C(/C=C/c1cccc(F)c1)N1CCc2ccccc21,14%,1%,i,i,5%
CC(C)c1ccc(NC(=O)NN2CCOCC2)cc1,-7%,-7%,i,u,0%
CCOc1ccc(CSCCNC(=S)Nc2ccccc2)cc1,u,-13%,u,i,8%
COCCOC(=O)C1=C(C)NC(C)=C(C(=O)OC/C=C/c2ccccc2)C1c1cccc([N+](=O)[O-])c1 (stereo not given),x,21%,x,x,5.8µM*
Clc1cccc(Cc2c(-c3cccc(Cl)c3)nc3ccc(Br)cn23)c1,35µM*,-12%,i,i,x
O=C(c1cccc(F)c1)N1CCCC(c2nc(-c3cccs3)no2)C1 (stereo not given),x,x,x,i,x
COC(=O)[C@]1(Cc2ccccc2)N[C@H](c2ccc(-c3cccc(Cl)c3)cc2)[C@@H]2C(=O)N(C)C(=O)[C@@H]21,8%,27%,i,14µM*,30%
O=C(NC(=S)N1CCN(c2nc(-c3ccccc3)cs2)CC1)c1cncc(Br)c1,16µM*,u,u,i,6%
Cc1ccc(O)c(C(C)c2c[nH]c3ccccc23)c1 (stereo not given),x,x,x,i,x
O=S(=O)(NCC(c1ccco1)S(=O)(=O)c1cccs1)c1ccccc1 (stereo not given),u,x,i,i,x
CCN(Cc1ccccc1)C(=O)c1cnn(-c2ccc(F)cc2)c1-n1cccc1,35µM*,8%,i,i,x
COc1ccc(NC(=O)C2Cc3c(-c4ccccc4Oc4ccccc4)ccnc3O2)cc1OC (stereo not given),11µM*,6%,i,u,x
CCOC(=O)c1sc(N)c(C(=O)Nc2ccccc2)c1C,13µM*,-7%,i,i,2%
C=CCN1[C@H](C)COc2cccc(N3CCCC3)c2S1(=O)=O,x,x,x,i,x
O=C(c1ccncc1)N1CCC(Oc2cccnc2)CC1,x,x,x,i,x
O=C(Nc1cccc(NC(=O)c2cccc(F)c2)n1)c1cccc(F)c1,10µM*,-2%,i,i,29%
C/C(=N/NS(=O)(=O)c1ccc(C)cc1)c1cccc(NC(=O)c2cccc(Cl)c2)c1,15%,3%,i,i,8%
CN(CC(=O)Nc1ccc(F)cc1)C(=O)c1cccc(S(=O)(=O)N2CCN(c3ccccc3)CC2)c1,-7%,0%,i,u,1%
CC(C)(C)c1ccc(-c2nnc(SCC(=O)c3ccc4ccccc4c3)n2-c2ccc(Cl)cc2)cc1,x,x,x,i,x
Cc1ccc(C2C=C(c3ccccc3OC(F)F)Nc3ncnn32)cc1 (stereo not given),13µM*,12%,i,x,-8%
CCN(C(=O)Cn1c(=O)n(-c2ccccc2)c(=O)c2ccc(C(=O)NCc3ccc4c(c3)OCO4)cc21)c1cccc(C)c1,7%,x,i,35µM*,x
COc1ccc(C2CC(c3ccc(C(F)(F)F)cc3)=NN2c2ccc(S(N)(=O)=O)cc2)cc1 (stereo not given),13µM*,u,i,u,x
COc1ccccc1-c1nnc(-c2ccc(N3CCOCC3)cc2)o1,13µM*,13%,i,i,11%
Cc1ccc(S(=O)(=O)NCCNc2ccc([N+](=O)[O-])cc2C(F)(F)F)cc1,22µM*,u,i,i,14%
SMILES,TDP43 rescue,aSyn rescue,Abeta rescue,FUS yeast rescue,Mito fusion act
CN1[C@@H](Cc2ccccc2)COc2cc(N3CCCC3)ccc2S1(=O)=O,x,x,x,i,x
COc1ccccc1C(=O)O/N=C(\N)c1ccccc1Cl,16µM*,-38%,i,i,3%
Fc1cccc(Cc2c(-c3ccco3)nc3c4ccccc4ccn23)c1,35µM*,13%,i,i,x
CC(C)CN(C(=O)COC(=O)COc1ccc2ccccc2c1)c1c(N)n(Cc2ccccc2)c(=O)[nH]c1=O,23%,-1%,i,i,5%
CCc1cc(/C=C/c2ccnc3ccccc23)ccc1N(C)C,x,-18%,x,x,x
N#Cc1cccc(NC(=O)OCCN2C(=O)CCC23CCC(c2ccc(Cl)cc2)CC3)c1 (stereo not given),x,x,x,i,x
O=[N+]([O-])c1ccc(Cn2cc(-c3cccc(C(F)(F)F)c3)nn2)cc1,16µM*,21%,i,i,14%
Cc1ccc(Cn2ccc(NC(=O)c3cc(-c4ccc(Cl)c(Cl)c4)on3)n2)cc1,0%,x,i,i,x
O=C(Cc1ccccc1)NCCn1ccc2ccccc21,u,-2%,i,i,-1%
COc1ccc(C(=O)Oc2ccc(/C=N/O)cc2)cc1,10µM*,x,i,i,3%
NNc1nc2ccc(F)cc2s1,-10%,0%,i,x,14%
C[n+]1ccnc2ccccc21,x,-7%,x,x,x
O=C(Cc1ccc(Cl)cc1Cl)OCC(=O)c1ccc[nH]1,18µM*,14%,i,i,2%
CC(=O)c1cccc(NC(=O)C2C3C=CC(C4CC34)C2C(=O)O)c1 (stereo not given),22µM*,1%,u,i,-2%
CC(C)=CCCC(C)CN1CCC(N2CCC(C(=O)NC(C)C)CC2)CC1 (stereo not given),-26%,-4%,i,i,-8%
Cc1cccc(N2CCN(C(=O)c3c(C)oc4ncnc(N5CCOCC5)c34)CC2)c1C,20µM*,x,i,i,x
COC(=O)c1ccc2nc(-c3cccc(Cl)c3)c(Cc3ccsc3)n2c1,u,2%,i,i,x
CC(Oc1ccccc1)C(=O)Nc1ccc(OCc2cc(=O)n3ccsc3n2)cc1 (stereo not given),16µM*,x,i,i,x
c1ccc(OCc2nn3c(-c4ccccn4)nnc3s2)cc1,14µM*,0%,i,i,-9%
O=[N+]([O-])c1cc(C(F)(F)F)ccc1Sc1nccn1Cc1ccccc1,u,1%,i,i,1%
CC1Cc2ccccc2N1C(=S)NC1CCCC1 (stereo not given),u,-6%,13µM*,i,-1%
CCN(Cc1ccccc1)S(=O)(=O)c1ccc(C(=O)Nc2nnc(C)o2)cc1,u,u,u,i,-9%
CCc1c(-c2n[nH]c(=S)n2Cc2ccccc2)csc1C,11µM*,-4%,i,i,4%
Fc1ccc2nc(Nc3nc4cc5c(cc4s3)OCCO5)sc2c1,20%,-8%,i,x,13µM*
N#Cc1c(-c2ccccc2)cc(-c2ccc3c(c2)OCO3)[nH]c1=O,0%,2%,i,x,3%
O=C(CCc1ccccc1-c1ccccc1CCNC(=O)COCc1ccccc1)NCc1ccccc1,x,x,x,i,x
COC(=O)c1ccc2nc(-c3ccccc3)c(Cc3ccc(C)cc3)n2c1,13µM*,6%,i,i,x
C/C=C/C=C/C(=O)N1CC[C@]23c4ccccc4N[C@H]4N(C)c5cccc6c5[C@]42CCN([C@H]6C2OC2(C)C)[C@H]13 (stereo not given in full),12%,8%,u,16µM*,27%
Cc1nc(-c2ccccc2)sc1-c1ccn[nH]1,14µM*,-20%,i,i,5%
CN(C)C1(CNC(=O)C2CCN(S(=O)(=O)c3c(Cl)cccc3Cl)CC2)CCCCC1,0%,1%,i,i,3%
